According to PubChem BioAssay (NCATS):
Records with an inconclusive call do not appear. Active and inactive are the calls of the source. The call rests on the fitted dose curve; in most records, active means well fitted cell-killing curve with a large enough effect; inconclusive means small, poorly fitted or top-dose-only effect; inactive means no such curve, though single readings can be large or run the other way.

Assay: qHTS of pediatric cancer cell lines to identify multiple opportunities for drug repurposing: Primary screen for A673 cells (AID 1347092); further: nearly all actives have a fitted effect of over 45% in size
Settings: A673 Ewing sarcoma viability, CellTiter-Glo ATP luminescence, 48 h; series mostly up to 46 µM; activity change, negative = cytotoxic: at the top concentration
Excerpt: Drug repurposing or repositioning has been offered as a strategy for drug development in oncology programs. This approach has special potential for childhood cancers and other rare or orphan diseases, where the expected return on new drug development has been a disincentive to pharmaceuticals. […] In this project we exploit the poly-pharmacology of drugs to discover new indications via phenotypic screening of a panel of 19 well-characterized cell lines derived from solid tumors seen in children and adolescents. The goal is to identify approved drugs with previously unrecognized anticancer properties that has the potential to reveal new mechanisms and biological processes involved in carcinogenesis or drug resistance. We employed a titration-based paradigm (quantitative high-throughput screening or qHTS), where all compounds were tested at multiple concentrations for their effect on cell viability. Concentration-response curves (CRCs) were derived directly from the primary screen, and both potency and efficacy values were used to identify compounds with robust bioactivity profiles. We screened the NIH Chemical Genomics Center (NCGC) Pharmaceutical Collection (NPC) and Mechanism Interrogation Plate (MIPE) small molecule collections of approved and investigational compounds against these cell lines; and measured metabolically active cells after 48 hours of compound treatment as a proxy for cell viability. […] Assay Submitter: Nathalia J. Martinez, National Center for Advancing Translational Sciences, National Institutes of Health, Rockville, MD, USA; email: natalia.martinez@nih.gov. Shen, M et al. Quantitative high-throughput phenotypic screening of pediatric cancer cell lines identifies multiple opportunities for drug repurposing. Oncotarget 2017 Dec 19;9(4):4758-4772. PMID 29435139.
The cells were obtained from University of North Carolina (UNC), Pediatric Preclinical Testing Program (PPT), and Coriell Institute (CI). qHTS cell viability assay: Cells were assayed in growth media at a density of 500-1,000 cells/well. Five microliters of cells were dispensed into 1,536-well, white, solid-bottom, TC-treated plates (Greiner Bio One) using a multidrop dispenser and incubated at 37 degrees C, 5% CO2, under a humidified atmosphere for 5 hours. Twenty-three nanoliters of compounds and controls (neutral control DMSO or positive control bortezomib at final concentration of 2.3 uM) were subsequently transferred by Kalypsys pintool. For primary screens, the MIPE collection was tested at 11-point dilutions (final concentrations range from 0.78 nM to 46 µM) and the NPC collection at 8-point dilutions (final concentrations range from 0.59 nM to 46 µM). Compounds tested in follow-up screens were assayed at 11-point dilutions. Cells were incubated for 48 hours, followed by addition of 3 uL of CellTiter-Glo (Promega). After a 15min incubation at room temperature, samples were analyzed for luminescence intensity using a ViewLux High-throughput CCD imager equipped with clear filters.
On the % scale 0 is the no-effect control and ±100 the full control effect; potency means the concentration at half of the fitted maximal effect.

Compound	activity change, negative = cytotoxic	Potency
OC1(c2ccccc2)CCNCC1	-10.3% (inactive)	
CCCCN(CCCC)C(C(N)=O)c1ccc(OC)cc1 (stereo not given)	-13.1% (inactive)	
Cc1coc2ccccc2c1=O	-2.52% (inactive)	
Nc1c[n+](N2CCOCC2)no1	6.44% (inactive)	
O=C(O)C1CCC1	7.58% (inactive)	
CC1CC(=O)NN=C1c1ccc(NCC(C)(C)NCC(O)COc2cc(Cl)ccc2C#N)cc1 (stereo not given)	-4.04% (inactive)	
OC1(c2ccc(Cl)c(C(F)(F)F)c2)CCN(CCCC(c2ccc(F)cc2)c2ccc(F)cc2)CC1		10.6 µM (active)
CN1Cc2cc(C(=O)N3CCC(C4CCNCC4)CC3)ccc2N[C@@H](CC(=O)O)C1=O	12.2% (inactive)	
NS(=O)(=O)c1ccc(N2CCCCS2(=O)=O)cc1	5.82% (inactive)	
CCCCCCCCCCCCCCCCCCN(C)C	0.666% (inactive)	
C#CC(C)(CC)OC(=O)c1ccccc1C(=O)O (stereo not given)	18.3% (inactive)	
COC(=O)c1c(Cl)c(Cl)c(C(=O)OC)c(Cl)c1Cl	-23.4% [at 92.7 µM] (inactive)	
CCOC(=O)O[C@]1(C(=O)OCCl)CC[C@H]2[C@@H]3CCC4=CC(=O)C=C[C@]4(C)[C@H]3[C@@H](O)C[C@@]21C	5.91% (inactive)	
O=C(O)c1ccccc1Nc1cc(Cl)ccc1C(=O)O	0.0786% [at 16.1 µM] (inactive)	
O=C(OCC(O)CO)c1ccccc1Nc1ccnc2c(C(F)(F)F)cccc12 (stereo not given)	-10.4% (inactive)	
Cc1cccc(N(C)C(=S)Oc2ccc3c(c2)CCC3)c1	-3.79% (inactive)	
CC1(C)S[C@@H]2[C@H](NC(=O)C(c3ccccc3)S(=O)(=O)O)C(=O)N2[C@H]1C(=O)O (stereo not given in full)	-1.09% (inactive)	
O=C(CCOCCOCCOCCOCCC(=O)Nc1c(I)cc(I)c(C(=O)O)c1I)Nc1c(I)cc(I)c(C(=O)O)c1I	9.56% (inactive)	
Nc1c(I)cc(I)c(C(=O)N(CCC(=O)O)c2ccccc2)c1I	-11.2% (inactive)	
CN(CC1(C)CCCO1)S(=O)(=O)c1ccc(Cl)c(S(N)(=O)=O)c1 (stereo not given)	9.65% (inactive)	

Compound	activity change, negative = cytotoxic	Potency
C[C@H]1C[C@H]2[C@@H]3CCC4=CC(=O)C=C[C@]4(C)[C@H]3C(=O)C[C@]2(C)[C@@]1(O)C(=O)CO	-5.44% (inactive)	
NCC[C@H](O)C(=O)N[C@@H]1C[C@H](N)[C@@H](O[C@H]2O[C@H](CN)[C@@H](O)[C@H](O)[C@@H]2O)[C@H](O)[C@@H]1O[C@H]1O[C@H](CO)[C@@H](O)[C@H](N)[C@@H]1O	-3.3% [at 0.597 µM] (inactive)	
O=C(Oc1ccccc1)c1ccccc1O	-2.28% (inactive)	
O=C(CCCl)NCCc1ccccc1	11.8% (inactive)	
O=C(O)[C@@H](O)[C@H](O)[C@H](O)[C@@H](O)C(=O)O	8.61% (inactive)	
COCCc1ccc(OCC2CO2)cc1 (stereo not given)	-20% (inactive)	
COc1cc(C(=O)OC(COCCC(C)C)CN2CCOCC2)cc(OC)c1OC (stereo not given)	5.49% (inactive)	
CN1CC(=O)N2[C@H](c3ccc4c(c3)OCO4)c3[nH]c4ccccc4c3C[C@@H]2C1=O	-3.92% (inactive)	
CC(=O)[C@H]1CC[C@H]2[C@@H]3C=CC4=CC(=O)CC[C@@]4(C)[C@@H]3CC[C@]12C	-21.8% (inactive)	
CC(C)C(=O)Nc1cccc(C(F)(F)F)c1	-1.59% (inactive)	
O=[N+]([O-])c1cncn1CCN1CCOCC1	13.3% (inactive)	
C[N+]1(C)CCC(OC(=O)C(O)(c2ccccc2)C2CCCC2)C1 (stereo not given)	-0.333% (inactive)	
CCCCNc1ccc(C(=O)OCCN(CC)CC)cc1	3.79% (inactive)	
CN1CCCN=C1/C=C/c1cccs1	0.257% (inactive)	
CCOC(=O)c1ccc(OCCN2C[C@H](O)[C@@H](O)[C@H](O)[C@H]2CO)cc1	6.11% (inactive)	
C[N+]1(CC2COC(c3ccccc3)(c3ccccc3)O2)CCCCC1 (stereo not given)	-12.5% [at 16.1 µM] (inactive)	
CN1C(=O)CC(C)(c2ccccc2)C1=O (stereo not given)	-22.4% (inactive)	
CC(=O)N(CC(O)CO)c1c(I)c(C(=O)NCCO)c(I)c(C(=O)NCC(O)CO)c1I (stereo not given)	4.33% (inactive)	
CN1CCC(=C2c3ccccc3CCc3cccnc32)CC1	-2.28% (inactive)	
CN(C)C(=O)CNC(=O)Cc1ccccc1	-19.6% (inactive)	
